Most compounds without a hit are left out; they make up all but 5.7% or so of the library.
RORg inh: ROR gamma (mouse) transcription inhibition; Potency, µM (highest dose often 53.6 µM), actives largely listed as inhibitors; hit rate 5.4% among 310,000; P51450; Drosophila S2 Gal4-RORgamma UAS-luciferase reporter, 20 h; note: nearly all actives have a fitted effect of over 60% in size
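Luminescence from a UAS-regulated Photinus luciferase reporter in stably transfected Drosophila Schneider cells is measured; decreased signal marks ROR gamma inhibition. Fusion expression is induced by 700 uM copper sulfate for 20 hr.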
B2AR arrestin: agonists driving beta-arrestin recruitment to human beta2-adrenergic receptor; P07550; beta-arrestin recruitment to beta2AR, cell-based reporter; Potency, µM (titrated, usually from 46.1 µM), most hits filed as activators; hit rate 0.02% among 330,000; note: nearly all actives have a fitted effect of over 65% in size
Gal4-VP16 FLuc: counter-screen for ROR gamma inhibitors: Gal4-VP16 reporter | Drosophila S2 Gal4-VP16 UAS-luciferase, luminescence, 20 h | Potency, µM (highest dose often 53.6 µM), usual class: inhibitors | hit rate 3.5% among 310,000 | AID 2546;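 note: Gal4-VP16 expression switched on by copper sulfate through the metallothionein promoter; nearly all actives have a fitted effect of over 50% in size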
NPSR antag: neuropeptide S receptor (human) antagonism, cAMP | hit rate 1% among 220,000 | Potency, µM (top dose mostly 38.3 µM), usual class: inhibitors | AID 1461 | Q6W5P4 | CHO-NPSR cells, cAMP TR-FRET, antagonist mode; note: nearly all actives have a fitted effect of over 50% in size
Target sequence (Q6W5P4 whole entry, looked up): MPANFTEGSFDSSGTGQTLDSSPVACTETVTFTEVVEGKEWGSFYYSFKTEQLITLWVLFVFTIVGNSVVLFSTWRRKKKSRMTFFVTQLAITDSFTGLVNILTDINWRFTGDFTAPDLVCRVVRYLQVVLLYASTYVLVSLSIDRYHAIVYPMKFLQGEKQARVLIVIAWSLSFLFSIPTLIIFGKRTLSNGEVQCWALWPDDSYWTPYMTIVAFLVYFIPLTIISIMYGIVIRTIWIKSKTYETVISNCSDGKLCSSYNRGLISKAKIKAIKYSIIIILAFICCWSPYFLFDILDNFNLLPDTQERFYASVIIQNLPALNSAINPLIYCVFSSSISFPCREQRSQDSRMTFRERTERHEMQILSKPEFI
Each line names hits and unclear results; the compound was inactive in the other large screens. Calls come from the whole dose curve; as a rule, active = well fitted curve in the direction sought with a large enough effect; inconclusive = small, poorly fitted or top-dose-only effect, or another doubt; inactive = no such curve, though single readings can be large; an effect the other way counts as inactive or inconclusive.

CCN(CC(=O)NC(C)(C)C)C(=O)COc1c(Cl)cc(Cl)c2ccc(C)nc12	RORg inh 1.26µM, Gal4-VP16 FLuc 3.16µM
Clc1cccc(/C(Cc2nc3ccccc3[nH]2)=N\Nc2ccccc2)c1	RORg inh 35µM, Gal4-VP16 FLuc inconclusive
CCOc1cccc(-c2c(C(=O)N/N=C/c3ccoc3)nnn2-c2nonc2N)c1	RORg inh 10µM, Gal4-VP16 FLuc inconclusive (no result: NPSR antag)
Cc1ccc2c(Cl)cc(Cl)c(OCC(=O)NC3CCS(=O)(=O)C3)c2n1 (stereo not drawn)	RORg inh 8.91µM, Gal4-VP16 FLuc 11.2µM
O=C(NC(=S)NCCc1ccccc1)c1cccc(Cl)c1	RORg inh 13µM, Gal4-VP16 FLuc 18µM (no result: NPSR antag)
CN1c2c(nc(N)[nH]c2=O)NCC1CNc1ccc(C(=O)NC(CCC(=O)O)C(=O)O)cc1 (stereo not drawn)	none (no result: B2AR arrestin, NPSR antag)
COC(=O)COc1ccc(C(C2C(=O)CC(C)(C)CC2=O)C2C(=O)CC(C)(C)CC2=O)cc1	none (no result: NPSR antag)
CO[C@@H]1COC(=O)[C@@H](C)COC(=O)[C@@H](C)NC(=O)C/C=C\[C@@H]1C	none (no result: B2AR arrestin, NPSR antag)
CCCC[C@]12Cc3cc(C#N)ccc3C(O1)c1c(c3cc(F)ccc3oc1=O)O2	none (no result: NPSR antag)
O=C(Nc1ccccc1)Nc1cc(Cl)cc(Cl)c1	RORg inh inconclusive, Gal4-VP16 FLuc inconclusive, NPSR antag inconclusive
Cc1ccc(/C=N/Nc2nc(N3CCCCC3)nc(N3CCCCC3)n2)o1	RORg inh 8.9µM, Gal4-VP16 FLuc inconclusive
CCC(C(=O)Nc1cnccn1)c1ccccc1 (stereo not drawn)	none
Cc1ccc(C(=O)Cn2ncsc2=N)cc1	none
O=C(/C(=C/c1ccc(Cl)cc1)c1nc2ccccc2[nH]1)c1ccccc1	RORg inh 4.5µM, Gal4-VP16 FLuc 10µM, NPSR antag inconclusive
C=CCCCCCCCCC(=O)OC	none (no result: B2AR arrestin, NPSR antag)
CCOC(=O)c1sc(NC(=O)Cc2ccc(C)cc2)nc1C	none
Cc1noc(C)c1-c1ccc2ncnc(NCCN3CCOCC3)c2c1	RORg inh inconclusive (no result: B2AR arrestin, NPSR antag)
O=C(NNc1ncnc2ccccc12)c1cccc(Cl)c1	RORg inh 7.1µM
COc1ccc(NC(=S)Nc2ccc(OC)cc2OC)c(OC)c1	RORg inh inconclusive, Gal4-VP16 FLuc inconclusive
S=c1[nH]c2ccccc2n2c(=S)[nH]nc12	none (no result: NPSR antag)
Cc1cnc(CNc2ncnc3ccc(-c4ccccc4C#N)cc23)cn1	none (no result: B2AR arrestin, NPSR antag)
CC[C@H](C)[C@H](NC(=O)[C@H](C)NC(=O)[C@@H](N)C(C)C)C(=O)N[C@H](C(=O)N[C@H](C(=O)N[C@@H](CC(C)C)C(=O)N[C@H](C(=O)N[C@@H](CCCCN)C(=O)O)C(C)C)C(C)C)[C@@H](C)O	none (no result: B2AR arrestin, NPSR antag)
CC(=O)Nc1nc(NC(=O)C(Cl)(Cl)Cl)n(-c2ccccc2)n1	RORg inh 7.1µM, Gal4-VP16 FLuc 13µM
N#Cc1c(Sc2ncc(C(F)(F)F)cc2Cl)nsc1C/C=N\OCc1ccccc1Br	NPSR antag 10µM
O=[N+]([O-])c1cc(CN2CCN(c3cccc(C(F)(F)F)c3)CC2)c2cccnc2c1O	RORg inh 0.11µM, Gal4-VP16 FLuc inconclusive
COc1ccccc1NC(=O)Cn1c(C)cc(=O)c2cccc(OC)c21	Gal4-VP16 FLuc 28µM
Cc1ccc(C)c(-n2c(-c3csc(C)c3C)n[nH]c2=S)c1	RORg inh inconclusive, Gal4-VP16 FLuc 5µM
O=C(Nc1ccc([N+](=O)[O-])cc1)Nc1nc(-c2ccc(Cl)s2)cs1	RORg inh 3.98µM, Gal4-VP16 FLuc 0.891µM, NPSR antag 6.31µM
COc1ccc(C(=O)NNC(=S)NC(=O)C(C)(C)C)cc1	none
CCNC(=S)N/N=C(\C)c1cccc(C(F)(F)F)c1	RORg inh 1.3µM, B2AR arrestin inconclusive, Gal4-VP16 FLuc 4.5µM
CCc1ccccc1N1C(=O)CC(Sc2nccc(C)n2)C1=O (stereo not drawn)	RORg inh inconclusive, Gal4-VP16 FLuc inconclusive (no result: NPSR antag)
CC(C)(C)c1ccc(-c2cn(-c3ccc(Br)cc3)c3[n+]2CCCS3)cc1	RORg inh 7.08µM, Gal4-VP16 FLuc 7.94µM, NPSR antag 10µM
Cc1ccc(N=Nc2c(C)[nH]n(C(N)=S)c2=O)cc1	RORg inh 0.316µM, B2AR arrestin inconclusive, Gal4-VP16 FLuc 0.891µM
COc1ccc(N2CCc3c(C)nc4c(OC)cccc4c32)cc1	RORg inh 20µM
CCOC(=O)c1c(C)[nH]c(N=Nc2ccc(C)cc2C)c1C	B2AR arrestin inconclusive
C=CCn1c(-c2cc(OC)cc(OC)c2)n[nH]c1=S	RORg inh inconclusive, Gal4-VP16 FLuc inconclusive
CC(/C=C/c1ccco1)=N\NC(=O)c1cc(C)[nH]n1	RORg inh inconclusive
Cc1ccc(NC(=S)N(C)N)cc1Cl	RORg inh inconclusive
Cc1onc(-c2ccccc2Cl)c1C(=O)Nc1ccccc1	none
CCOC(=O)Cc1ccc(NC(=O)c2ccc(C(C)(C)C)cc2)cc1	RORg inh 0.199µM, Gal4-VP16 FLuc inconclusive
O=C(Nc1ccc(Cl)cc1C(=O)Nc1ccccn1)c1ccco1	RORg inh 13µM, Gal4-VP16 FLuc inconclusive
CN1CCN(C(c2ccc(Br)cc2)c2cc(Cl)c3cccnc3c2O)CC1 (stereo not drawn)	RORg inh 2.8µM, Gal4-VP16 FLuc 0.79µM (no result: NPSR antag)
N#Cc1ccc(C(=O)NC(=S)NC2CCCCC2)cc1	none (no result: RORg inh, Gal4-VP16 FLuc, NPSR antag)
Cc1nc([N+](=O)[O-])c(Br)n1Cc1ccc(Cl)c(Cl)c1	RORg inh 7.08µM, Gal4-VP16 FLuc inconclusive, NPSR antag inconclusive
CC(C)CCCC(C)C1CC(=O)C2=C3CCC4CC(O)CCC4(C)C3CCC21C (stereo not drawn)	none (no result: B2AR arrestin, NPSR antag)
COc1cccc(C(=O)NC(=S)Nc2ccc3oc(=O)ccc3c2)c1	RORg inh inconclusive, Gal4-VP16 FLuc inconclusive
Cn1c(=S)[nH]c2ccccc21	RORg inh 13µM, Gal4-VP16 FLuc inconclusive, NPSR antag inconclusive
Cc1cc(Br)ccc1OCC(=O)NNC(=O)c1cnccn1	RORg inh 8.91µM, Gal4-VP16 FLuc inconclusive
S=C(NCc1ccco1)NC1CCCc2ccccc21 (stereo not drawn)	RORg inh 4.5µM, Gal4-VP16 FLuc 13µM
C=C1C(=O)[C@]23[C@H](O)[C@H]1CC[C@H]2[C@@]12COC3(O)[C@H](O)[C@@H]1C(C)(C)CC[C@@H]2O	RORg inh 3.2µM, Gal4-VP16 FLuc 3.5µM (no result: B2AR arrestin, NPSR antag)
Cn1cnc2c1c(=O)n(Cc1cccc(F)c1)c(=O)n2C	none (no result: NPSR antag)
Cc1ccc(-c2c(C)n([O-])c3c([n+]2=O)CCCC3)o1	none
CC(C)(C)C(=O)Nc1sc2c(c1-c1nc3ccccc3[nH]1)CCCC2	RORg inh 0.79µM, Gal4-VP16 FLuc inconclusive
COc1cc2c(cc1OC)-c1c(oc3cc(O)cc(O)c3c1=O)CO2	RORg inh inconclusive, Gal4-VP16 FLuc 20µM (no result: B2AR arrestin, NPSR antag)
COc1ccc(CCNC(=S)Nc2ccc(C(C)C)cc2)cc1	RORg inh 2.5µM, Gal4-VP16 FLuc inconclusive
CNC(=S)N/N=C(\C)c1ccc(Cl)c(Cl)c1	RORg inh 2.8µM, B2AR arrestin inconclusive, Gal4-VP16 FLuc 7.1µM
CC(C)(C)c1ccc(C(=O)N2CCNCC2)cc1	none
O=c1c2ccccc2nc(-c2ccc([N+](=O)[O-])cc2)n1O	Gal4-VP16 FLuc 4µM
Cc1ccccc1Nc1nc(N)nc(CCl)n1	none
COc1cc2c(cc1OC)CN(C(=S)NC(=O)c1ccccc1)CC2	RORg inh 5.6µM, Gal4-VP16 FLuc 3.2µM
C[C@]12CCC(=O)CC1=CCC1C3CC=C(C#N)[C@@]3(C)CC[C@@]12O (stereo partly drawn)	none (no result: NPSR antag)
Cc1ccc(C(=O)Cn2c3c(sc2=N)CCCC3)cc1	RORg inh 0.79µM, Gal4-VP16 FLuc inconclusive (no result: B2AR arrestin, NPSR antag)

Screening data (PubChem)
